# Assay results: PubChem BioAssay AID1508601 (ICCB-Longwood Screening Facility, Harvard Medical School, 2020)
# Among all 5,700 compounds or so, about 85 (1%) were called active. No stated cut-off is given here; in the data, active means p53-positive nuclei above about 36% (passing the limit was not always enough); inactive means the rest. Many of the other results were omitted from the sample, so actives are more common in it than they were.
# How the values were obtained:
# [1] = nuclear p53 accumulation, HPV+ cells – imaging, p53-positive nuclei imaging, 24 h, 48 h (AID 1508601); conditions: 24/48 h
# [2] = molecular target: Cellular tumor antigen p53 (Homo sapiens) (UniProt P04637); assay: as above; conditions: 24/48 h, stronger effect = higher value
# Chain of Cellular tumor antigen p53 (Homo sapiens) (P04637 whole entry, looked up): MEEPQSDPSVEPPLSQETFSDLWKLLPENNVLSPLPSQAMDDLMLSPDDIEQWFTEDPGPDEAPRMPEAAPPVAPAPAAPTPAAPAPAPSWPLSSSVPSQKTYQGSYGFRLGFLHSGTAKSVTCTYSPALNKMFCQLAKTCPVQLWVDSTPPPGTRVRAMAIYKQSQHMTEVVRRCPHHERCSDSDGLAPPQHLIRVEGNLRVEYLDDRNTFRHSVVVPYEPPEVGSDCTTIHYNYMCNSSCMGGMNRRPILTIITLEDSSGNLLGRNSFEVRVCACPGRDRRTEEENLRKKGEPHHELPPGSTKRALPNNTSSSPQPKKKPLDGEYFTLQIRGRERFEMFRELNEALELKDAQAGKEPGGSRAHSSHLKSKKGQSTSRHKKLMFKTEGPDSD
# [3] = measured here: cell number at 24 h, Library stock concentration: 80 uM
# [4] = measured here: cell number at 24 h, Library stock concentration: 400 uM
# [5] = measured here: cell number at 24 h, Library stock concentration: 2 mM
# [6] = measured here: cell number at 24 h, Library stock concentration: 10 mM
# [7] = measured here: cell number at 48 h, Library stock concentration: 80 uM
# [8] = measured here: cell number at 48 h, Library stock concentration: 400 uM
# [9] = measured here: cell number at 48 h, Library stock concentration: 2 mM
# [10] = measured here: cell number at 48 h, Library stock concentration: 10 mM
# [11] = Library stock concentration: 80 uM
# [12] = Library stock concentration: 400 uM
# [13] = Library stock concentration: 2 mM
# [14] = Library stock concentration: 10 mM
# [15] = measured here: p53 positive nuclei at 24 h, Library stock concentration: 80 uM
# [16] = measured here: p53 positive nuclei at 24 h, Library stock concentration: 400 uM
# [17] = measured here: p53 positive nuclei at 24 h, Library stock concentration: 2 mM
# [18] = measured here: p53 positive nuclei at 24 h, Library stock concentration: 10 mM
# [19] = measured here: cell number at 24 h, Library stock concentration: 3.33 mM
# [20] = measured here: cell number at 48 h, Library stock concentration: 3.33 mM
# [21] = Library stock concentration: 3.33 mM
# [22] = measured here: p53 positive nuclei at 24 h, Library stock concentration: 3.33 mM
smiles,measurement,setting,value
COc1cc(OC)cc(-c2ccc3ncc4ccc(=O)n(-c5ccc(N6CCNCC6)c(C(F)(F)F)c5)c4c3c2)c1,"nuclei count, normalised",[1]; [3],106%
same,"nuclei count, normalised",[1]; [4],104%
same,"nuclei count, normalised",[1]; [5],101%
same,"nuclei count, normalised",[1]; [6],45.6%
same,"nuclei count, normalised",[1]; [7],111%
same,"nuclei count, normalised",[1]; [8],107%
same,"nuclei count, normalised",[1]; [9],103%
same,"nuclei count, normalised",[1]; [10],30.1%
same,"p53-positive nuclei, normalised",[2]; [11],0.103% (inactive)
same,"p53-positive nuclei, normalised",[2]; [12],0.257% (inactive)
same,"p53-positive nuclei, normalised",[2]; [13],-0.11% (inactive)
same,"p53-positive nuclei, normalised",[2]; [14],10.5% (inactive)
same,"p53-positive nuclei, normalised",[2]; [15],-0.0535%
same,"p53-positive nuclei, normalised",[2]; [16],0.233%
same,"p53-positive nuclei, normalised",[2]; [17],0.0288%
same,"p53-positive nuclei, normalised",[2]; [18],11.7%
CCC(=O)N1CCN(c2ccc(-n3c(=O)ccc4cnc5ccc(-c6cnc7ccccc7c6)cc5c43)cc2C(F)(F)F)CC1,"nuclei count, normalised",[1]; [3],68.5%
same,"nuclei count, normalised",[1]; [4],59.7%
same,"nuclei count, normalised",[1]; [5],55.8%
same,"nuclei count, normalised",[1]; [6],43.7%
same,"nuclei count, normalised",[1]; [7],64.8%
same,"nuclei count, normalised",[1]; [8],49%
same,"nuclei count, normalised",[1]; [9],36.2%
same,"nuclei count, normalised",[1]; [10],21.9%
same,"p53-positive nuclei, normalised",[2]; [11],-0.0521% (inactive)
same,"p53-positive nuclei, normalised",[2]; [12],-0.0367% (inactive)
same,"p53-positive nuclei, normalised",[2]; [13],0.993% (inactive)
same,"p53-positive nuclei, normalised",[2]; [14],11.8% (inactive)
same,"p53-positive nuclei, normalised",[2]; [15],0.45%
same,"p53-positive nuclei, normalised",[2]; [16],0.126%
same,"p53-positive nuclei, normalised",[2]; [17],0.287%
same,"p53-positive nuclei, normalised",[2]; [18],0.768%
COc1ccc(-c2ccc3ncc4c(c3c2)n(-c2ccc(N3CCNCC3)c(C(F)(F)F)c2)c(=O)n4C)cn1,"nuclei count, normalised",[1]; [3],74.5%
same,"nuclei count, normalised",[1]; [4],49.8%
same,"nuclei count, normalised",[1]; [5],37.4%
same,"nuclei count, normalised",[1]; [19],46.3%
same,"nuclei count, normalised",[1]; [6],49.1%
same,"nuclei count, normalised",[1]; [7],70.7%
same,"nuclei count, normalised",[1]; [8],39.8%
same,"nuclei count, normalised",[1]; [9],21%
same,"nuclei count, normalised",[1]; [20],37.9%
same,"nuclei count, normalised",[1]; [10],37.2%
same,"p53-positive nuclei, normalised",[2]; [11],0.085% (inactive)
same,"p53-positive nuclei, normalised",[2]; [12],22.1% (inactive)
same,"p53-positive nuclei, normalised",[2]; [13],53.3% (active)
same,"p53-positive nuclei, normalised",[2]; [21],2.2% (inactive)
same,"p53-positive nuclei, normalised",[2]; [14],-0.138% (inactive)
same,"p53-positive nuclei, normalised",[2]; [15],0.126%
same,"p53-positive nuclei, normalised",[2]; [16],1.06%
same,"p53-positive nuclei, normalised",[2]; [17],14.2%
same,"p53-positive nuclei, normalised",[2]; [22],3.51%
same,"p53-positive nuclei, normalised",[2]; [18],-0.0446%
Cc1cn(C2OC(CO)C(O)C2F)c(=O)[nH]c1=O (stereo not given),"nuclei count, normalised",[1]; [19],108%
same,"nuclei count, normalised",[1]; [20],103%
same,"p53-positive nuclei, normalised",[2]; [21],-0.314% (inactive)
same,"p53-positive nuclei, normalised",[2]; [22],-0.356%
COC(=O)N1C(=O)[C@](c2ccccc2)(C2CCCC2)N1C(=O)OC,"nuclei count, normalised",[1]; [3],90.3%
same,"nuclei count, normalised",[1]; [4],87.6%
same,"nuclei count, normalised",[1]; [5],93.9%
same,"nuclei count, normalised",[1]; [6],90.1%
same,"nuclei count, normalised",[1]; [7],91.7%
same,"nuclei count, normalised",[1]; [8],93.5%
same,"nuclei count, normalised",[1]; [9],99.5%
same,"nuclei count, normalised",[1]; [10],96.9%
same,"p53-positive nuclei, normalised",[2]; [11],-0.0853% (inactive)
same,"p53-positive nuclei, normalised",[2]; [12],-0.162% (inactive)
same,"p53-positive nuclei, normalised",[2]; [13],0.00515% (inactive)
same,"p53-positive nuclei, normalised",[2]; [14],0.0597% (inactive)
same,"p53-positive nuclei, normalised",[2]; [15],-0.136%
same,"p53-positive nuclei, normalised",[2]; [16],-0.136%
same,"p53-positive nuclei, normalised",[2]; [17],0.165%
same,"p53-positive nuclei, normalised",[2]; [18],0.0248%
Cc1cc(C)c(/C=C2\C(=O)Nc3ccccc32)[nH]1,"nuclei count, normalised","[1]; measured here: cell number at 24 h, concentration not given here",96.2%
same,"nuclei count, normalised","[1]; measured here: cell number at 48 h, concentration not given here",102%
same,"p53-positive nuclei, normalised",[2]; concentration not given here,0.0559% (inactive)
same,"p53-positive nuclei, normalised","[2]; measured here: p53 positive nuclei at 24 h, concentration not given here",0.0506%
Cc1cc(C)c(C=C2C(=O)Nc3ccccc32)[nH]1,"nuclei count, normalised",[1]; [19],116%
same,"nuclei count, normalised",[1]; [20],119%
same,"p53-positive nuclei, normalised",[2]; [21],-0.0521% (inactive)
same,"p53-positive nuclei, normalised",[2]; [22],-0.278%
COc1cc(=C2C=c3ccccc3=N2)[nH]c1=Cc1[nH]c(C)cc1C,"nuclei count, normalised",[1]; [3],104%
same,"nuclei count, normalised",[1]; [4],82.2%
same,"nuclei count, normalised",[1]; [5],74.9%
same,"nuclei count, normalised",[1]; [19],71.2%
same,"nuclei count, normalised",[1]; [6],65.9%
same,"nuclei count, normalised",[1]; [7],101%
same,"nuclei count, normalised",[1]; [8],75.4%
same,"nuclei count, normalised",[1]; [9],60.3%
same,"nuclei count, normalised",[1]; [20],61.8%
same,"nuclei count, normalised",[1]; [10],52.6%
same,"p53-positive nuclei, normalised",[2]; [11],0.397% (inactive)
same,"p53-positive nuclei, normalised",[2]; [12],74% (active)
same,"p53-positive nuclei, normalised",[2]; [13],142% (active)
same,"p53-positive nuclei, normalised",[2]; [21],137% (active)
same,"p53-positive nuclei, normalised",[2]; [14],105% (active)
same,"p53-positive nuclei, normalised",[2]; [15],0.165%
same,"p53-positive nuclei, normalised",[2]; [16],72.4%
same,"p53-positive nuclei, normalised",[2]; [17],167%
same,"p53-positive nuclei, normalised",[2]; [22],159%
same,"p53-positive nuclei, normalised",[2]; [18],137%
